# Reference: PubChem BioAssay (Tox21)
# Results filed as inconclusive are left out. A call without a number means that no potency is given here. Calls of active or inactive are those of the source. Calls follow the shape of the dose curve; as a rule, active = well fitted cell-killing curve with a large enough effect in the repeat runs; inconclusive = weak or mixed curves, or effect the other way; inactive = flat fitted curve, though single readings scatter.
# Assay: qHTS RealTime-Glo MT Cell Viability Assay in HepG2 cells - 40 hour (AID 1224870); also: nearly all actives have a fitted effect of over 50% in size
# Settings: RealTime-Glo luminescence; series mostly up to 76.8 µM
# Text: National Center for Advancing Translational Sciences [NCATS]
# NIH Chemical Genomics Center [NCGC]
# U.S. Environmental Protection Agency [EPA]
# National Institutes of Environmental Health Sciences [NIEHS]
# National Toxicology Program [NTP]
# U.S. Food and Drug Administration [FDA]
# Measure of cell viability is critical in the cell-base assay. Analysis of cell viability is necessary for the characterization of cell responses to cytotoxic drugs and environmental stress. A RealTime-Glo MT Cell Viability Assay to monitor cell viability in real time of continues cell culture during 40 hours of compound treatment was used to screen Tox21 10K library compounds in HepG2 cells. The RealTime-Glo MT Cell Viability Assay is a nonlytic, homogeneous, bioluminescent method to measure cell viability in real time using a simple, plate-based method. The assay involves adding NanoLuc luciferase and a cell-permeant prosubstrate to cells in culture. Viable cells reduce the proprietary prosubstrate to generate a substrate for NanoLuc luciferase. This substrate diffuses from cells into the surrounding culture medium, where it is rapidly used by the NanoLuc Enzyme to produce a luminescent signal. The signal correlates with the number of viable cells, making the assay well suited for cytotoxicity studies.
# Tox21 Assay Protocol Summary:
# The mixture of HepG2 cell suspension and reagents were dispensed at 600cells/6 ul/well in 1536-well tissue culture treated black solid bottom plates using a Multidrop dispenser. After the assay plates were incubated at a 37 C/5% CO2 incubator for 5 hours, 23 nL of compounds dissolved in DMSO, positive and negative controls was transferred to the assay plate by a pintool work station. The plates were incubated at 37 C for 40 hours. The luminescence intensity were measured at 0h, 8h, 16h, 24h, 32h and 40h time points using ViewLux plate reader during compound treatment.
row,Compound,Potency
1,OCCOc1cccc(OCCO)c1,inactive
2,O=C(O)c1cccnc1Nc1cccc(C(F)(F)F)c1,inactive
3,CC(=O)Nc1ccn(C2COC(COC(=O)c3ccccc3)O2)c(=O)n1 (stereo not given),inactive
4,OCC(O)c1ccccc1 (stereo not given),inactive
5,CC/C=C/CCO,inactive
6,Clc1cccc(C(c2ccc3nc[nH]c3c2)n2ccnc2)c1 (stereo not given),inactive
7,Cc1ccc(NC=O)c(C)c1,inactive
8,O=C(O)c1cccc(C(=O)O)c1C(=O)O,inactive
9,NCCOCCOCCN,inactive
10,CCC[Si](OC)(OC)OC,inactive
11,O=C(O)c1cc(C(=O)O)c(C(=O)O)cc1C(=O)O,inactive
12,CC(C)(Cc1c[nH]c2ccccc12)NCC(O)COc1ccccc1C#N (stereo not given),inactive
13,COC(=O)C(C)(C)C,inactive
14,O=C(c1ccc(Cl)cc1)c1ccc(Cl)cc1,inactive
15,CC(=O)Nc1ccccc1O,inactive
16,O=C1c2ccccc2C(=O)c2c1ccc(O)c2O,inactive
17,C=CC(C)(O)CC/C=C(/C)CCC=C(C)C (stereo not given),inactive
18,Cc1ccccc1CCO,inactive
19,CC/C=C\CCO,inactive
20,N#Cc1ccc(CC(=O)c2cccc(C(F)(F)F)c2)cc1,inactive

row,Compound,Potency
1,CCc1ccc(C(=O)C(C)CN2CCCCC2)cc1 (stereo not given),inactive
2,O=P(c1ccccc1)(c1ccccc1)c1ccccc1,inactive
3,CCc1ccc2c(c1)C(=O)c1ccccc1C2=O,inactive
4,CCCCCCCCOCCCN,inactive
5,C=C[Si]1(C)O[Si](C)(C=C)O[Si](C)(C=C)O[Si](C)(C=C)O1 (stereo not given),inactive
6,CC(CN=Cc1ccccc1O)N=Cc1ccccc1O (stereo not given),inactive
7,Nc1ccc(F)cc1F,inactive
8,CCCCOc1ccc(N)cc1,inactive
9,O=C(O)COCC(=O)O,inactive
10,O=C(Cl)c1cc(Cl)cc(Cl)c1,inactive
11,CC(C)(O)C(=O)O,inactive
12,CC(CCl)OC(C)CCl (stereo not given),inactive
13,Nc1nc(Cl)nc2c1ncn2[C@H]1C[C@H](O)[C@@H](CO)O1,inactive
14,CCOCCn1c(N2CCCN(C)CC2)nc2ccccc21,inactive
15,C1=COCCC1,inactive
16,CCCCCCC/C=C/C=O,inactive
17,CCOC(C)OCC,inactive
18,O=C(NC1CCN(CCc2c[nH]c3ccccc23)CC1)c1ccccc1,inactive
19,Cc1cc(C)n(CO)n1,inactive
20,O=c1c2ccccc2oc2ccccc12,inactive
